This is an account of results in PubChem BioAssay (EPA / NIEHS).

Each structure is given as a SMILES string. Results filed as inconclusive are left out. Active and inactive are the calls of the source. Rule for the calls, unless noted: active = hit-call score of the fitted dose curve at least 0.9, where 1 is the maximum; inactive = score below 0.9.

Experiment [1] deals with Retinoic acid receptor RXR-alpha (Homo sapiens) (UniProt P19793). Description: ATG_RXRa_TRANS: Attagene TRANS-FACTORIAL HepG2 Assay for human Retinoid X Receptor alpha (RXRa) (AID 2283012; active = hit-call score of the fitted dose curve at least 0.9, where 1 is the maximum). The method, boiled down: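 Cells (HepG2) carried transiently transfected GAL4-responsive reporter units. Following a 24 h chemical incubation, reporter mRNA induction was read via RT-PCR fragment analysis; DMSO served as negative control and baseline.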
Retinoic acid receptor RXR-alpha (Homo sapiens), sequence (P19793 whole entry, looked up, the tested form may be a part): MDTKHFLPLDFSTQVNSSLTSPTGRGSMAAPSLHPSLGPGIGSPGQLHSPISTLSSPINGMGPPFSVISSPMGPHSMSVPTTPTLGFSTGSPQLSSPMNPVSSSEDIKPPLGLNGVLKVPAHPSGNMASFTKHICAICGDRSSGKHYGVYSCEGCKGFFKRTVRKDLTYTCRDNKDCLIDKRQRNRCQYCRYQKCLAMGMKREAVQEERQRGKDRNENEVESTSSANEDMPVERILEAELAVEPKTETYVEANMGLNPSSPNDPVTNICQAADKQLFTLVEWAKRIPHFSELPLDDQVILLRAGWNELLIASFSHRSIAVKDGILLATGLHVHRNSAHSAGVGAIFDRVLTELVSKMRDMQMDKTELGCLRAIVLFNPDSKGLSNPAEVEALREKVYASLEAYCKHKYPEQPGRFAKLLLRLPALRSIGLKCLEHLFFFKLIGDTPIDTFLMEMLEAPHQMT

The target in experiment [2] is human Retinoid X Receptor beta (RXRb), RXRB (gene 6257) (UniProt P28702). Description: ATG_RXRb_TRANS: Attagene TRANS-FACTORIAL HepG2 Assay for human Retinoid X Receptor beta (RXRb) (AID 2283013; active = hit-call score of the fitted dose curve at least 0.9, where 1 is the maximum). An outline of the steps:
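Multiplexed TRANS reporter assay in HepG2; 24 h dosing; reporter mRNA by RT-PCR/CE fluorescence; gain-of-signal relative to DMSO.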

Read-out in experiment [3]: E-selectin (Homo sapiens) (UniProt P16581)
Briefly: BSK_3C_Eselectin: BioMAP Diversity Plus: 3C Assay for Eselectin Biomarker Activity (AID 2283015).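 For outcome: cell surface E-selectin protein quantified by ELISA 24 h after dosing.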 The conditions noted are these: primary human endothelial cells (HUVEC); actives raise or lower the signal. An outline of the steps:
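Human vascular endothelium from umbilical vein is exposed to test chemicals for 24 h. E-selectin levels are read by ELISA and compared with DMSO controls.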

Read-out in experiment [4]: Interleukin-1 alpha (IL1a), IL1A (gene 3552)
Description: BSK_BE3C_IL1a: BioMAP Diversity Plus: BE3C Assay for Interleukin-1 alpha (IL1a) Biomarker Activity (AID 2283016). The conditions noted are these: primary human bronchial epithelial cells; actives raise or lower the signal. An outline of the steps: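 Cultures of primary human bronchial epithelial cells receive test chemical. After 24 h, IL-1a is quantified by ELISA, while parallel wells are fixed in TCA and SRB-stained for total protein. Changes in either direction are fitted relative to DMSO.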

Read-out in experiment [5]: Monocyte Chemoattractant Protein-1 (MCP1), CCL2 (gene 6347)
Description: BSK_3C_MCP1: BioMAP Diversity Plus: 3C Assay for Monocyte Chemoattractant Protein-1 (MCP1) Biomarker Activity (AID 2283017). The following applies: primary human endothelial cells (HUVEC); actives raise or lower the signal. The method, boiled down:
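Endothelial cells from human umbilical vein are dosed with chemical, cultured 24 h, then assayed for MCP-1 by ELISA; both increases and decreases are modelled against DMSO controls.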

Read-out in experiment [6]: Monocyte Chemoattractant Protein-1 (MCP1), CCL2 (gene 6347)
Description: BSK_4H_MCP1: BioMAP Diversity Plus: 4H Assay for Monocyte Chemoattractant Protein-1 (MCP1) Biomarker Activity (AID 2283018). The conditions noted are these: primary human endothelial cells (HUVEC); actives raise or lower the signal. An outline of the steps:
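Readout: MCP-1 ELISA on compound-treated HUVEC, sampled 24 h post-dosing. Baseline and negative control DMSO; bidirectional fit. Overt toxicity checked alongside by sulforhodamine B protein staining at time of biomarker measurement.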

Read-out in experiment [7]: Human Leukocyte Antigen - DR isotype (HLADR), HLA-DRA (gene 3122)
Briefly: BSK_3C_HLADR: BioMAP Diversity Plus: 3C Assay for Human Leukocyte Antigen - DR isotype (HLADR) Biomarker Activity (AID 2283019).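 For outcome: ELISA of cell-surface HLA-DR on HUVEC 24 h after dosing.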 The conditions noted are these: primary human endothelial cells (HUVEC); actives raise or lower the signal. An outline of the steps:
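Endothelial cells from human umbilical vein are treated with test chemical; after 24 h, HLA-DR levels are measured by ELISA. Data are fitted in both directions using DMSO as the baseline.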

Read-out in experiment [8]: Interleukin-8 (IL8), CXCL8 (gene 3576)
Description: BSK_3C_IL8: BioMAP Diversity Plus: 3C Assay for Interleukin-8 (IL8) Biomarker Activity (AID 2283020). The following applies: primary human endothelial cells (HUVEC); actives raise or lower the signal. The method, boiled down: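 Human vascular endothelial cells (umbilical vein) in the 3C system; IL-8 level detected by ELISA at 24 h post-dose, with DMSO as baseline.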

Experiment [9] has as its target human Vitamin D Receptor (VDR), VDR (gene 7421) (UniProt P11473). Description: ATG_VDR_TRANS: Attagene TRANS-FACTORIAL HepG2 Assay for human Vitamin D Receptor (VDR) (AID 2283022; active = hit-call score of the fitted dose curve at least 0.9, where 1 is the maximum). The method, boiled down:
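Fluorescence of labelled reporter cDNA fragments, resolved by capillary electrophoresis, gives mRNA induction after 24 h treatment of HepG2 cells carrying transfected Gal4-fusion reporter units. Activity is fitted in the positive direction with DMSO as baseline.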

A short description of experiment [10]: BSK_3C_SRB: Viability Assessment in the BioMAP Diversity Plus: 3C Assay (AID 2283023).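 Note: cells read 24 h after compound dosing; fitted both ways against DMSO so a hit may be signal rise or drop.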 The conditions noted are these: primary human endothelial cells (HUVEC). An outline of the steps:
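Cells were dosed with chemical, cultured 24 h, fixed with 10% TCA, stained with 0.1% SRB and read at 560 nm. Human umbilical vein endothelium was used; DMSO served as negative control and baseline.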

Read-out in experiment [11]: Matrix Metallopeptidase 1 (MMP1), MMP1 (gene 4312)
Briefly: BSK_BE3C_MMP1: BioMAP Diversity Plus: BE3C Assay for Matrix Metallopeptidase 1 (MMP1) Biomarker Activity (AID 2283024). The conditions noted are these: primary human bronchial epithelial cells; actives raise or lower the signal. The method, boiled down: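 Dose cells, wait 24 h, run MMP1 ELISA; cells are human bronchial epithelial primaries. Both increases and decreases relative to DMSO counted.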

Read-out in experiment [12]: Pselectin, SELP (gene 6403)
Briefly: BSK_4H_Pselectin: BioMAP Diversity Plus: 4H Assay for Pselectin Biomarker Activity (AID 2283026). The following applies: primary human endothelial cells (HUVEC); actives raise or lower the signal. An outline of the steps: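 Human vascular endothelium from umbilical vein; P-selectin measured by ELISA at 24 h post-dose, with cytotoxicity checked by sulforhodamine B total-protein staining in parallel cultures (0.1% SRB after 10% TCA fixation, read at 560 nm).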

Experiment [13] in a line: BSK_4H_SRB: Viability Assessment in the BioMAP Diversity Plus: 4H Assay (AID 2283027).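 For AC50: curves fitted both ways versus DMSO so AC50 may be loss or gain.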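 Note: cells exposed to compound for 24 h before staining.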 The following applies: primary human endothelial cells (HUVEC). The method, boiled down:
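Human umbilical vein endothelial cells were dosed with chemical and, after 24 h, fixed with 10% TCA, stained with 0.1% sulforhodamine B, and read at 560 nm to give total protein as a cytotoxicity measure. Bidirectional fitting relative to DMSO control.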

Experiment [14] in a line: BSK_BE3C_SRB: Viability Assessment in the BioMAP Diversity Plus: BE3C Assay (AID 2283028).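 For AC50: fitted both ways so AC50 may mark signal gain or loss versus DMSO.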 The following applies: primary human bronchial epithelial cells. An outline of the steps: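 Overt cytotoxicity was assessed as total protein in confluent human primary bronchial epithelial cultures 24 h after chemical addition, using 0.1% sulforhodamine B staining read at 560 nm.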

Read-out in experiment [15]: Thrombomodulin, THBD (gene 7056)
Description: BSK_3C_Thrombomodulin: BioMAP Diversity Plus: 3C Assay for Thrombomodulin Biomarker Activity (AID 2283029). The following applies: primary human endothelial cells (HUVEC); actives raise or lower the signal. An outline of the steps: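 Thrombomodulin ELISA, human primary HUVEC, 24 h post-dose; data fitted in both directions relative to DMSO.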

Read-out in experiment [16]: Urokinase-type plasminogen activator receptor (uPAR), PLAUR (gene 5329)
Briefly: BSK_4H_uPAR: BioMAP Diversity Plus: 4H Assay for Urokinase-type plasminogen activator receptor (uPAR) Biomarker Activity (AID 2283030). The following applies: primary human endothelial cells (HUVEC); actives raise or lower the signal. An outline of the steps: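 Chemicals are dosed onto human vascular endothelial primary cells (umbilical vein). After 24 h, uPAR is read by ELISA. Gain or loss of signal is fitted relative to DMSO.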

Read-out in experiment [17]: Vascular endothelial growth factor receptor 2 (Homo sapiens) (UniProt P35968)
Briefly: BSK_4H_VEGFRII: BioMAP Diversity Plus: 4H Assay for Vascular endothelial growth factor receptor 2 (VEGFR2) Biomarker Activity (AID 2283031).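 For AC50: cell-surface VEGFR2 protein level quantified by ELISA.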 The following applies: primary human endothelial cells (HUVEC); actives raise or lower the signal. The method, boiled down:
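VEGFRII levels on human vascular endothelial primary cells were determined by ELISA at 24 hours post-dosing, with gain- or loss-of-signal fitted against DMSO controls.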

Read-out in experiment [18]: Human Leukocyte Antigen - DR isotype (HLADR), HLA-DRA (gene 3122)
Description: BSK_BE3C_HLADR: BioMAP Diversity Plus: BE3C Assay for Human Leukocyte Antigen - DR isotype (HLADR) Biomarker Activity (AID 2283032). The conditions noted are these: primary human bronchial epithelial cells; actives raise or lower the signal. An outline of the steps: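 Signal came from an ELISA for HLA-DR in human bronchial epithelial primary cells harvested 24 h after treatment; gain- and loss-of-signal fitting used DMSO controls as reference.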

Experiment [19] concerns the target human Thyroid Receptor alpha (THRa1), THRA (gene 7067) (UniProt P10827). Description: ATG_THRa1_TRANS: Attagene TRANS-FACTORIAL HepG2 Assay for human Thyroid Receptor alpha (THRa1) (AID 2283014; active = hit-call score of the fitted dose curve at least 0.9, where 1 is the maximum). The method, boiled down:
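First, HepG2 cells receive multiple GAL4-UAS reporter units and the chimeric receptor. They are then dosed for 24 h, after which RNA is reverse-transcribed, amplified, labelled, HpaI-cut and sized by capillary electrophoresis; gain relative to DMSO is scored.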

human Retinoid X Receptor beta (RXRb), RXRB (gene 6257), sequence (P28702 whole entry, looked up): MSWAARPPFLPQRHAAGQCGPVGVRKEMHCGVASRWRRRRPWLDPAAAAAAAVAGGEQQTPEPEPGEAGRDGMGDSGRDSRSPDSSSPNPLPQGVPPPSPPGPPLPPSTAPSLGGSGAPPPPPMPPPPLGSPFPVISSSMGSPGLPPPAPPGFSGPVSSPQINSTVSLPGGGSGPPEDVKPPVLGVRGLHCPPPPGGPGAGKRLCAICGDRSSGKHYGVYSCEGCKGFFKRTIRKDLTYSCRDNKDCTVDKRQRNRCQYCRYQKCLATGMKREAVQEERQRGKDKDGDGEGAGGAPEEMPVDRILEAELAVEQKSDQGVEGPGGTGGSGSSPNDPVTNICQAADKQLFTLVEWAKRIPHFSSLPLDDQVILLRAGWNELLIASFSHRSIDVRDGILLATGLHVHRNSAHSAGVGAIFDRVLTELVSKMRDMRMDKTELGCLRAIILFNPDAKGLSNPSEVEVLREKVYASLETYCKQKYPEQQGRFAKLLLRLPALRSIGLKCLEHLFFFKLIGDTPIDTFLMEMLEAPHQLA
human Vitamin D Receptor (VDR), VDR (gene 7421), sequence (P11473 whole entry, looked up, the tested form may be a part): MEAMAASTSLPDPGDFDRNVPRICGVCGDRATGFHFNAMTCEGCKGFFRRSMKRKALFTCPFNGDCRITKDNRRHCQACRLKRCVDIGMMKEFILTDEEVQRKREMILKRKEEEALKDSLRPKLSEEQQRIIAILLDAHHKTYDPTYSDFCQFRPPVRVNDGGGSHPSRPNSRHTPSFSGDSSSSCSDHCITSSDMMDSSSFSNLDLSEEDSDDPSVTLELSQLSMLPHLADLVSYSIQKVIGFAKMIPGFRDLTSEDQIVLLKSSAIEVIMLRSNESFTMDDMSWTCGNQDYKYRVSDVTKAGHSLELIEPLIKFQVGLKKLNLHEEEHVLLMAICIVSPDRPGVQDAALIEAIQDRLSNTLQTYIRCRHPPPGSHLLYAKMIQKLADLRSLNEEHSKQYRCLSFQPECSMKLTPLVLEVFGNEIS
human Thyroid Receptor alpha (THRa1), THRA (gene 7067), sequence (P10827 whole entry, looked up, the tested form may be a part): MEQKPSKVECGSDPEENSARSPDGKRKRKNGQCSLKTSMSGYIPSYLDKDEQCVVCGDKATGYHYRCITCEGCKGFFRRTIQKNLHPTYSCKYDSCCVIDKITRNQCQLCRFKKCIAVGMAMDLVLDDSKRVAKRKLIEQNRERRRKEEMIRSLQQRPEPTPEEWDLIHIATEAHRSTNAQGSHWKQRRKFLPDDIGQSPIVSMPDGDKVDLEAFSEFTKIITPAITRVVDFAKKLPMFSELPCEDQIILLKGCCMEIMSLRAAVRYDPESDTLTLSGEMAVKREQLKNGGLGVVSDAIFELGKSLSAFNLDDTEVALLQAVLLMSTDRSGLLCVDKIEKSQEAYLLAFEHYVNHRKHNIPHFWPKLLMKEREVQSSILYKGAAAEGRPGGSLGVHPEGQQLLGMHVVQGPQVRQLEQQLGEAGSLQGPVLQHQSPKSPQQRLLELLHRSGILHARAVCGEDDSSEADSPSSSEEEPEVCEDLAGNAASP
E-selectin (Homo sapiens), sequence (P16581 whole entry, looked up): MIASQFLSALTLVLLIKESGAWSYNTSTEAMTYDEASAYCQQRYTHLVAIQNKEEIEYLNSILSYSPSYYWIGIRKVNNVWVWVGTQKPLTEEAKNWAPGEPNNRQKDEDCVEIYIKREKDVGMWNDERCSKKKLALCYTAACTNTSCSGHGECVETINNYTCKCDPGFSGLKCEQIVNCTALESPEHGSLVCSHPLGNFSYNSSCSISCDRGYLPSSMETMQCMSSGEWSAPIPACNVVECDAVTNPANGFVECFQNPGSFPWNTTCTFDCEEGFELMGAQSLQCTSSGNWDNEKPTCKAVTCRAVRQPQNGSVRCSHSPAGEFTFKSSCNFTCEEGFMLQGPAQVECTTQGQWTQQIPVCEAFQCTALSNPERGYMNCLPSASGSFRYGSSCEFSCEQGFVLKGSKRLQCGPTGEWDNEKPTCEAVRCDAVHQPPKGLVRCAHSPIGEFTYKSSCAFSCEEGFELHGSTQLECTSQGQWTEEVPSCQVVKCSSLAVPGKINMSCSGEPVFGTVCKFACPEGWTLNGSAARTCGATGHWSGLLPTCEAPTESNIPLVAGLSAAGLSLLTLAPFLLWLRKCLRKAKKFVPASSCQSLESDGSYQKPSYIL

Regarding `C=C(C)C(=O)O[C@H]1C[C@@H]2CC[C@@]1(C)C2(C)C`, the compound was classed as inactive in [1], in experiment [9] and in experiment [15]. Moreover, the AC50 is 100 µM (active) in experiment [2]; 15.1 µM (active) in [3]; 20 µM (active) in experiment [4]; 20 µM (active) in [5]; 5.54 µM (active) in experiment [6]; 9.37 µM (active) in experiment [7]. The AC50 is 20 µM (active) in [8]; 13.8 µM (active) in experiment [10]; 20 µM (active) in [11]; 11.3 µM (active) in [12]; 10.9 µM (active) in experiment [13]; 34.7 µM (active) in experiment [14]. The AC50 is 9.5 µM (active) in [16], 5.29 µM (active) in experiment [17] and 20 µM (active) in experiment [18].

`CCCCC(CC)COCCC#N` (centres undefined): the compound was classed as inactive in experiment [1], in experiment [3], in [4], in experiment [6], in experiment [8] and in experiment [9]. In addition, the result in experiment [10], in experiment [11], in experiment [12], in [13], in experiment [14] and in experiment [15] was inactive. In addition, the outcome in experiment [16] and in experiment [17] was inactive. Also, the AC50 in experiment [2] is 51.1 µM (active); in [5], 20 µM (active); in experiment [7] it was 20 µM (active).

Turning to `CC(C=O)Cc1ccc(C(C)C)cc1` (centres undefined), the result in [1], in experiment [2] and in experiment [9] was inactive.

For the compound `C=CC(=O)OCCn1c(=O)n(CCOC(=O)C=C)c(=O)n(CCOC(=O)C=C)c1=O`, the call in [1] and in experiment [19] was inactive.

With `CCO[Si](CCCS)(OCC)OCC`, the compound was called inactive in experiment [1] and in [19].

As for `O=C(O)c1cn(C2CC2)c2cc(N3CCNCC3)c(F)cc2c1=O`, the compound was classed as inactive in [1], in experiment [2], in [3], in [4], in experiment [5] and in [6]. The result in experiment [7], in experiment [8], in experiment [10], in [11], in experiment [12] and in experiment [13] was inactive. Further, the result in [14], in experiment [15], in [16] and in experiment [17] was inactive.

For the compound `CCCCOCCOCCSC#N`, the result in experiment [1], in experiment [2] and in experiment [9] was inactive.

On to `CC1(C)CCC(C)(C)c2cc(C(=O)Nc3ccc(C(=O)O)cc3)ccc21`, for which the compound was classed as inactive in [1], in experiment [2] and in experiment [9].

Turning to `O=C(O)c1cccc([N+](=O)[O-])c1`, the result in [1] and in [19] was inactive.

`Cc1ccc(O)c(C(C)(C)C)c1`: the outcome in experiment [1] and in experiment [17] was inactive. The AC50 in [2] is 9 µM (active); in [3] it was 25.5 µM (active); in [4] it was 29.6 µM (active); in [5], 27.6 µM (active); in [6] it was 24.9 µM (active); in experiment [7], 29.8 µM (active). Further, the AC50 in [8] is 36.5 µM (active); in [10], 25 µM (active); in experiment [11], 28.3 µM (active); in [12], 34.3 µM (active); in [13] it was 33.5 µM (active); in experiment [14], 31.9 µM (active). In addition, the AC50 in experiment [15] was 30.8 µM (active); in experiment [16], 28.2 µM (active).

With `Cc1cccc(C)c1C`, the result in experiment [1] and in [19] was inactive.

In the case of `CCOC(=O)c1ccccc1OC`, the outcome in [1], in experiment [2] and in experiment [9] was inactive.

`CC1(C)[C@@H]2CC[C@@]1(C)[C@H](O)C2`: the outcome in experiment [1] and in [19] was inactive.

What is called AC50 is the concentration at which the activity in the assay is half-maximal.
